The test relates to T1, DRAK1.
T1 construct: gene STK17A
The conditions noted are these: concentration: 1 μM, replicates: in singlicate; n = 1.
As for `Fc1cccc(COc2ccc(Nc3ncnc4cc[nH]c34)cc2Cl)c1`, the “%Inh” value is reported as 55%.
As to `COC(=O)c1cccc(NC(=O)NCCNc2ccnc(Nc3ccc(F)cc3)n2)c1` [GSK1379883], the “%Inh” value is 0%.
`CN1c2ccc(-c3ccc(C(=O)NCCO)cc3)cc2-c2[nH]ncc2S1(=O)=O`: the “%Inh” value is on record as 24%.
For `CC(C)(C)c1ccc(-n2cnc3c(N)ncnc32)cc1` [SKF-97263], the “%Inh” value worked out at 85%.
The same measure for `Nc1nc(-c2cccnc2)c(-c2ccnc3ccccc23)s1` [GW684083]: 32%.
In the case of `CSc1ccc(NC2=C(c3ccccc3Cl)C(=O)NC2=O)cc1` [SB-342411], the “%Inh” value was 0%.
For `Cc1ccc(C)c(NC(=O)NCCNc2ccnc(Nc3ccc(F)cc3)n2)c1` [GSK1379878], the “%Inh” value is reported as 5%.
Consider `COc1ccc(-c2oc3ncnc(N)c3c2-c2ccc(OC)cc2)cc1` [SB-589132], for which the “%Inh” value is given as 4%.
Regarding `Cl.Cn1ccc(-c2cccc(Nc3ccnc4cc(-c5nccs5)ccc34)c2)n1` [GW525701], the “%Inh” value is 8%.
`Cn1cc(-c2ccc3c(c2)CCN3C(=O)Cc2cccc(C(F)(F)F)c2)c2c(N)ncnc21` [GSK2606414]: the “%Inh” value is on record as 3%.
The same measure for `FC(F)(F)c1cc(Nc2nccc(-c3c(-c4ccc(Cl)cc4)nn4ncccc34)n2)ccc1Cl` [GW829351]: 0%; for `O=C(CCO)NCCn1ccc2ncnc(Nc3ccc(Oc4cccc(C(F)(F)F)c4)c(Cl)c3)c21`: 0%; for `COc1ccc(NC(=O)Nc2ccc(C)c(-c3ccc(C(=O)Nc4ccncc4)cc3)c2)cc1` [GSK1398475]: 5%.

Values taken from publication PMC5540273 (PLoS ONE, 2017).
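Note: KINOMEscan kinase panel screen.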
